From PubChem BioAssay (NCI)
About 79,000 compounds went through this panel and 15% of them were active in at least one assay; those are over-represented in the sample as a whole. The source made the active and inactive calls. Cut-off read from the data, not from the text of the source: active = growth inhibition above about 70%; inactive = the rest.

experiment: NCI Yeast Anticancer Drug Screen. Data for the rad14 strain (AID 159);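 note: 0% = growth of vehicle-treated control cultures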; details: S. cerevisiae rad14 strain growth inhibition; at 11.0 µM; active compounds read high
Outline: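 DNA repair-defective yeast, compound-exposed; % growth inhibition derived by comparison with vehicle-treated controls.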

Row | SMILES | growth inhibition
1 | COc1ccc2nc3cccc([N+](=O)[O-])c3c(NCCNCCN(C)C)c2c1 | 0% (inactive)
2 | Cc1cccc(/C=N/NC(=S)NC2CCCCC2)n1 | -11% (inactive)
3 | COC(=O)C(=O)c1c(-c2ccc(Cl)c(Cl)c2)[nH]c2[nH]n(-c3ccccc3)c(=O)c2c1=O | 46% (inactive)
4 | c1ccc([P+](CCN2Cc3ccccc3C2)(c2ccccc2)c2ccccc2)cc1 | 21% (inactive)
5 | Cc1cc(C)c2[s+]snc2c1 | 5% (inactive)
6 | CC(C)(Br)C(=O)/C=C/c1ccccc1 | 27% (inactive)
7 | Cc1ccc(S(=O)(=O)NC(=O)C2C(=O)CC3(CCCCC3)CC2=O)cc1 | 3% (inactive)
8 | NC(=S)N1N=C2c3ccccc3CC[C@H]2[C@@H]1c1ccc(Cl)cc1 | -10% (inactive)
9 | O=[N+]([O-])/C=C/c1cc2ccc3ccccc3c2[nH]1 | 62% (inactive)
10 | O=C1C(=C2CCCC2)CCC1CN1CCCCC1 (configuration not stated) | 29% (inactive)
11 | OC(CC(O)(C(F)(F)F)C(F)(F)F)c1ccc(C(O)CC(O)(C(F)(F)F)C(F)(F)F)cc1 (configuration not stated) | 95% (active)
12 | COc1cc2c(cc1OC)[C@@H](Nc1ccc(C#N)cc1)C1COC(=O)[C@@H]1C2c1cc(OC)c(O)c(OC)c1 (some centres not stated) | 0% (inactive)
13 | O=c1cccccc1[O-].O=c1cccccc1[O-].O=c1cccccc1[O-].[Eu+3] | 25% (inactive)
14 | O=C1c2ccccc2C(=O)c2sc(Nc3ccccc3Cl)nc21 | 96% (active)
15 | NC(CCCCCCCCCCCCC(N)C(=O)c1ccccc1)C(=O)c1ccccc1 (configuration not stated) | 38% (inactive)
16 | CC1=C(C)C(=O)C2=C(OCCO2)C1=O | 4% (inactive)
17 | c1ccc(-c2cc(C3CO3)c3ccccc3n2)cc1 (configuration not stated) | 1% (inactive)
18 | S=C1C(=Nc2ccccc2)N(c2ccccc2)/C(=N\c2ccccn2)N1c1ccccc1 | 36% (inactive)

Row | SMILES | growth inhibition
19 | CCC(OC(C)=O)C1CC(C(C)C)CCC1C (configuration not stated) | 5% (inactive)
20 | CC(C)=CCc1c2c(c(O)c3c(=O)c(-c4ccc(O)c(O)c4)coc13)C=CC(C)(C)O2 | 91% (active)
21 | O=C(NC(N1CCN(c2cc3c(cc2F)c(=O)c(C(=O)O)cn3C2CC2)CC1)(C(F)(F)F)C(F)(F)F)c1ccccc1 | 2% (inactive)
22 | Fc1cc(F)c(F)c(S)c1F | -40% (inactive)
23 | COc1ccc2cc3c4cc5c(cc4cc[n+]3cc2c1OC)OCO5 | 78% (active)
24 | CCCCCCCCNCCCCCCCC | 97% (active)
25 | Nc1cc(Cl)ccc1Nc1ccccc1 | -14% (inactive)
26 | O=C(/C(=C/c1ccc(O)cc1)c1ccccc1)c1ccccc1 | 13% (inactive)
27 | O=Cc1ccccc1C=O | -8% (inactive)
28 | C1=CCN([B-](c2ccccc2)[C+]2CCCCC2)C=C1 | 1% (inactive)
29 | CC/C(=C(\c1ccccc1)c1ccc(OCC[N+](C)(C)C)cc1)c1ccccc1 | 99% (active)
30 | O=S(=O)(c1cccc(C(F)(F)F)c1)N1c2ccccc2-n2cccc2C1c1cccnc1 (configuration not stated) | 73% (active)
31 | Nc1ccc2c(c1)C(=O)c1c(F)cccc1-2 | 16% (inactive)
32 | CN(C)/C(=N/C(=S)Nc1ccccc1)SCc1ccccc1 | -2% (inactive)
33 | CCN(CC)C(=S)N/N=C(\C)c1ccccc1O | 26% (inactive)
34 | CC(C)OC(=O)NNc1cc(Cl)ccc1Cl | 20% (inactive)
35 | CC(C)CCC[C@@H](C)[C@H]1CC[C@H]2[C@@H]3CC[C@H]4C[C@H](N)CC[C@]4(C)[C@H]3CC[C@]12C | -1% (inactive)
36 | O=C1c2ccccc2-c2ccc(N=Cc3ccccc3)cc21 | 3% (inactive)

same assay, conditions: S. cerevisiae rad14 strain growth inhibition; at 33.0 µM; active compounds read high

Row | SMILES | growth inhibition
37 | COc1ccc2nc3cccc([N+](=O)[O-])c3c(NCCNCCN(C)C)c2c1 | 1% (inactive)
38 | Cc1cccc(/C=N/NC(=S)NC2CCCCC2)n1 | 28% (inactive)
39 | COC(=O)C(=O)c1c(-c2ccc(Cl)c(Cl)c2)[nH]c2[nH]n(-c3ccccc3)c(=O)c2c1=O | 62% (inactive)
40 | c1ccc([P+](CCN2Cc3ccccc3C2)(c2ccccc2)c2ccccc2)cc1 | 53% (inactive)
41 | Cc1cc(C)c2[s+]snc2c1 | 9% (inactive)
42 | CC(C)(Br)C(=O)/C=C/c1ccccc1 | 59% (inactive)
43 | Cc1ccc(S(=O)(=O)NC(=O)C2C(=O)CC3(CCCCC3)CC2=O)cc1 | 82% (active)
44 | NC(=S)N1N=C2c3ccccc3CC[C@H]2[C@@H]1c1ccc(Cl)cc1 | -3% (inactive)
45 | O=[N+]([O-])/C=C/c1cc2ccc3ccccc3c2[nH]1 | 88% (active)
46 | O=C1C(=C2CCCC2)CCC1CN1CCCCC1 (configuration not stated) | 57% (inactive)
47 | OC(CC(O)(C(F)(F)F)C(F)(F)F)c1ccc(C(O)CC(O)(C(F)(F)F)C(F)(F)F)cc1 (configuration not stated) | 99% (active)
48 | COc1cc2c(cc1OC)[C@@H](Nc1ccc(C#N)cc1)C1COC(=O)[C@@H]1C2c1cc(OC)c(O)c(OC)c1 (some centres not stated) | 22% (inactive)
49 | O=c1cccccc1[O-].O=c1cccccc1[O-].O=c1cccccc1[O-].[Eu+3] | 98% (active)
50 | O=C1c2ccccc2C(=O)c2sc(Nc3ccccc3Cl)nc21 | 99% (active)
51 | NC(CCCCCCCCCCCCC(N)C(=O)c1ccccc1)C(=O)c1ccccc1 (configuration not stated) | 62% (inactive)
52 | CC1=C(C)C(=O)C2=C(OCCO2)C1=O | 17% (inactive)
53 | c1ccc(-c2cc(C3CO3)c3ccccc3n2)cc1 (configuration not stated) | 25% (inactive)
54 | S=C1C(=Nc2ccccc2)N(c2ccccc2)/C(=N\c2ccccn2)N1c1ccccc1 | 99% (active)

Row | SMILES | growth inhibition
55 | CCC(OC(C)=O)C1CC(C(C)C)CCC1C (configuration not stated) | 17% (inactive)
56 | CC(C)=CCc1c2c(c(O)c3c(=O)c(-c4ccc(O)c(O)c4)coc13)C=CC(C)(C)O2 | 91% (active)
57 | O=C(NC(N1CCN(c2cc3c(cc2F)c(=O)c(C(=O)O)cn3C2CC2)CC1)(C(F)(F)F)C(F)(F)F)c1ccccc1 | 19% (inactive)
58 | Fc1cc(F)c(F)c(S)c1F | 4% (inactive)
59 | COc1ccc2cc3c4cc5c(cc4cc[n+]3cc2c1OC)OCO5 | 96% (active)
60 | CCCCCCCCNCCCCCCCC | 98% (active)
61 | Nc1cc(Cl)ccc1Nc1ccccc1 | 1% (inactive)
62 | O=C(/C(=C/c1ccc(O)cc1)c1ccccc1)c1ccccc1 | 99% (active)
63 | O=Cc1ccccc1C=O | 23% (inactive)
64 | C1=CCN([B-](c2ccccc2)[C+]2CCCCC2)C=C1 | 28% (inactive)
65 | CC/C(=C(\c1ccccc1)c1ccc(OCC[N+](C)(C)C)cc1)c1ccccc1 | 99% (active)
66 | O=S(=O)(c1cccc(C(F)(F)F)c1)N1c2ccccc2-n2cccc2C1c1cccnc1 (configuration not stated) | 94% (active)
67 | Nc1ccc2c(c1)C(=O)c1c(F)cccc1-2 | 27% (inactive)
68 | CN(C)/C(=N/C(=S)Nc1ccccc1)SCc1ccccc1 | 13% (inactive)
69 | CCN(CC)C(=S)N/N=C(\C)c1ccccc1O | 96% (active)
70 | CC(C)OC(=O)NNc1cc(Cl)ccc1Cl | 48% (inactive)
71 | CC(C)CCC[C@@H](C)[C@H]1CC[C@H]2[C@@H]3CC[C@H]4C[C@H](N)CC[C@]4(C)[C@H]3CC[C@]12C | -4% (inactive)
72 | O=C1c2ccccc2-c2ccc(N=Cc3ccccc3)cc21 | 18% (inactive)
